Measurements as given in PubChem BioAssay (NCATS).
Results filed as inconclusive are left out. Where a call stands in place of a potency, no number is given. Active and inactive are the calls of the source. Unless noted, calls follow the shape of the dose curve; as a rule, active = well fitted curve in the direction sought with a large enough effect; inconclusive = small, poorly fitted or top-dose-only effect, or another doubt; inactive = no such curve, though single readings can be large; an effect the other way counts as inactive or inconclusive.

Key:
[1] = P-glycoprotein substrates identified in KB-8-5-11 adenocarcinoma cell line, qHTS therapeutic library screen (AID 1346987); also: nearly all actives have a fitted effect of over 65% in size; also: potency is read from the fitted curve at half-maximal effect
Procedure, shortened: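 KB-8-5-11: colchicine-selected sub-line of KB-3-1 over-expressing P-gp; assay medium lacked colchicine. 72 h drug exposure at 37 degree C, CellTiter-Glo.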

[2] = test system: Zika virus NS2B-NS3 protease (unlinked complex); assay: Primary screen GU Rhodamine qHTS for Zika virus inhibitors: Unlinked NS2B-NS3 protease assay (AID 1347159); also: nearly all actives have a fitted effect of over 60% in size
Procedure, shortened: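 Noncovalent NS2B hydrophilic domain/NS3 protease complex (25 nM final) in 10 mM Tris-HCl pH 8.0, 0.01% Tween 20, preincubated 15 min with compounds (up to 114 microM), then 1.5 microM Rhodamine110 substrate. Fluorescence change over 15 min fitted to 4-parameter Hill.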

[3] = target: Calcium and integrin-binding protein 1 (Homo sapiens) (UniProt Q99828); assay: Primary qHTS for Identification of Calcium Integrin Binding Protein 1 (CIB1) Competitor (AID 1508620);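 also: GST tagged CIB1 binding a fluorescein labelled alphaIIb integrin peptide tracer; top concentration of the series differs between compounds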
Procedure, shortened: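 Fluorescence polarization competition: GST-tagged CIB1 (1 uM final) preincubated with compound 15 min at room temperature, then FITC-labelled alphaIIb peptide (100 nM final) added. After 15 min at room temperature, polarization read at Ex 480/Em 540.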

[4] = Primary redox qHTS assay for identification of artifact compounds. (AID 1845223)
Procedure, shortened: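 Amplex Red (25 uM) and HRP (250 mU/mL) in HBSS, with compounds for 15 min, then 250 uM DTT for 30 min, room temperature, dark. Fluorescence 525/598 nm read; normalized to DMSO and 10 uM DA3003; Hill fit.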

KB-3-1 = assay: Cytotoxic Profiling of Annotated Libraries Using Quantitative High-Throughput Screening (AID 1296008); conditions: Five cell lines viability, CellTiter-Glo ATP luminescence, 48-72 h; max response: stronger effect = lower value; also: nearly all actives have a fitted effect of over 60% in size; also: potency is read from the fitted curve at half-maximal effect
Procedure, shortened: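 Cells exposed to compounds for 48 or 72 hr at 37 degrees Celsius. Viability read as ATP-coupled luminescence with CellTiter-Glo after 10 min at room temperature.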

HACAT = assay: qHTS assay to identify novel small-molecules to repurpose for Merkel cell carcinoma treatment (AID 1296009); conditions: MCC and control cell lines, CellTiter-Glo viability, 72 h; at 44.8 µM (top of the series) unless noted; also: nearly all actives have a fitted effect of over 60% in size
Procedure, shortened: (§1)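 Cells were incubated with compound for 72 hr at 37 degree celsius before CellTiter-Glo addition. Luminescence was normalized with no-cell wells as full cytotoxicity and DMSO as baseline.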

CAOV3 = assay: Primary qHTS to identify gynecologic anti-cancer compounds using libraries of approved drugs and bioactive compounds (AID 1345084); conditions: Gynecologic cancer cell panel viability, ATPlite luminescence, 48 h; series mostly up to 57.5 µM; also: nearly all actives have a fitted effect of over 55% in size; also: potency is read from the fitted curve at half-maximal effect
Procedure, shortened: (§2)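 Measured: luminescence after ATPlite addition (15 min, RT). Exposure: 48 h, 37 C, 5% CO2.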

HeLa = assay: as above; conditions: Gynecologic cancer cell panel viability, ATPlite luminescence, 48 h; series mostly up to 57.5 µM
Procedure, shortened: as §2

JEG-3 = assay: as above; conditions: Gynecologic cancer cell panel viability, ATPlite luminescence, 48 h; series mostly up to 57.5 µM
Procedure, shortened: as §2

SKOV3 = assay: as above; conditions: Gynecologic cancer cell panel viability, ATPlite luminescence, 48 h; series mostly up to 57.5 µM
Procedure, shortened: as §2

[5] = P-glycoprotein substrates identified in KB-3-1 adenocarcinoma cell line, qHTS therapeutic library screen (AID 1346986); also: nearly all actives have a fitted effect of over 60% in size
Procedure, shortened: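 Compounds were tested in dose-response against KB-3-1 and KB-8-5-11 cells at 37 degree C for 72 h, and viability was measured by luminescence. AC50 values came from curve fitting with class-based activity calls.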

CRL-7250 = normal cell line; assay: qHTS assay to identify novel small-molecules to repurpose for Merkel cell carcinoma treatment (AID 1296009); conditions: MCC and control cell lines, CellTiter-Glo viability, 72 h; series mostly up to 92 µM; also: nearly all actives have a fitted effect of over 60% in size
Procedure, shortened: as §1

[6] = target: Cytochrome P450 2D6 (Homo sapiens) (UniProt P10635); assay: Cytochrome P450 family 2 subfamily D member 6 (CYP2D6) small molecule antagonists: luciferase biochemical (cell-free) qHTS assay (AID 1645840; active = well fitted curve in the direction sought with a large enough effect in the repeat runs; an effect the other way counts as inactive or inconclusive; also: nearly all actives have a fitted effect of over 55% in size; also: potency is read from the fitted curve at half-maximal effect)
Procedure, shortened: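 P450-Glo luminescent screen: recombinant CYP2D6 enzyme–proluciferin substrate mix preincubated with compound 10 min at room temperature, then NADPH regeneration added for 1 h at room temperature. Detection reagent added for 20 min; luciferin light read as relative luminescence units.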

[7] = qHTS Assay for Lipid Storage Modulators (AID 1519; calls by dose curve); conditions: Drosophila S3 cells, BODIPY lipid droplet/cell ratio, laser cytometry, cells loaded with oleic acid
Procedure, shortened: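 Cells seeded at 5,000 per well were treated with compounds over a concentration series and loaded with oleic acid (400 uM, as added). Lipid droplet fluorescence (488 nm excitation, 500-530 nm channel) was read by laser-scanning cytometry and normalized to 20 uM Triacsin C.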

Chain of Cytochrome P450 2D6 (Homo sapiens) (P10635 whole entry, looked up): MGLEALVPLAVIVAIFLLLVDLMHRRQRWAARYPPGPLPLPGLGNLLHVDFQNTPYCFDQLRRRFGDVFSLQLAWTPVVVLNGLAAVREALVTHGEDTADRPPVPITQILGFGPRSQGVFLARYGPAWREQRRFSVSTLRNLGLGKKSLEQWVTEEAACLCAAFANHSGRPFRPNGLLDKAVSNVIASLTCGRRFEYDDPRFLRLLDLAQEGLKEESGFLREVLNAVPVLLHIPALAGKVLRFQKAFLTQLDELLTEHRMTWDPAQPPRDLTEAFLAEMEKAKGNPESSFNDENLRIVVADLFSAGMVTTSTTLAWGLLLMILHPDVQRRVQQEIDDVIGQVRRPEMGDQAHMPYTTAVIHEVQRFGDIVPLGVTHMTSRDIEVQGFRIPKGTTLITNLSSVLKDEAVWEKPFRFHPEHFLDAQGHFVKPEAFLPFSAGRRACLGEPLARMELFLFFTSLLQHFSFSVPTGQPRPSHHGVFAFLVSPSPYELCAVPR
Chain of Calcium and integrin-binding protein 1 (Homo sapiens) (Q99828 whole entry, looked up): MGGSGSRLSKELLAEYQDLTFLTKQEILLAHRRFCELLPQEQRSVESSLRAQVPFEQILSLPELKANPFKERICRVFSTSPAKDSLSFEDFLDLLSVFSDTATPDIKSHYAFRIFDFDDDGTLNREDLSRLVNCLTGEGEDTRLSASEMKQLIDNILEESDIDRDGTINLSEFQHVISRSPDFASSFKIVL

## COC(=O)CC1CC2(C(=O)c3c(O)cccc3C2(O)C(=O)OC)C(C)O1 (centres undefined)
[1]
  Potency: inactive
[2]
  Potency: inactive
[3]
  Potency: inactive
[4]
  Potency: inactive
KB-3-1
  max response: 3.88% (inactive)
HACAT
  outcome: inactive
CAOV3
  Potency: inactive
HeLa
  Potency: inactive
JEG-3
  Potency: inactive
SKOV3
  Potency: inactive

## CC1=CC2/C=C(\C)CCCC(O)/C=C/C(=O)OC23C(=O)NC(CC(C)C)C3C1C (centres undefined)
[5]
  Potency: inactive
[2]
  Potency: inactive
[3]
  Potency: inactive
[4]
  Potency: inactive
KB-3-1
  outcome: inactive
CRL-7250
  Potency: inactive
CAOV3
  Potency: inactive
HeLa
  Potency: inactive
JEG-3
  Potency: inactive
SKOV3
  Potency: inactive

## CN1CCc2cc3c(cc2[C@H]1[C@@H]1OC(=O)c2c1ccc1c2OCO1)OCO3
[5]
  Potency: inactive
[1]
  Potency: inactive
[2]
  Potency: inactive
[3]
  Potency: inactive
[4]
  Potency: inactive
KB-3-1
  outcome: inactive
HACAT
  outcome: inactive
CAOV3
  Potency: inactive
JEG-3
  Potency: inactive
SKOV3
  Potency: inactive

## C1=C(c2cnc[nH]2)c2ccsc2CC1
[2]
  Potency: inactive
[6]
  Potency: 12000 nM (active)
[4]
  Potency: inactive
KB-3-1
  max response: -3.3% (inactive)
HACAT
  outcome: inactive
CAOV3
  Potency: inactive
HeLa
  Potency: inactive
JEG-3
  Potency: inactive

## COc1ccsc1CNCC[C@@]1(c2ccccn2)CCOC2(CCCC2)C1
[1]
  Potency: inactive
[3]
  Potency: inactive
[6]
  Potency: inactive
[4]
  Potency: inactive
KB-3-1
  max response: 9.07% (inactive)
CAOV3
  Potency: inactive
HeLa
  Potency: inactive
JEG-3
  Potency: inactive
SKOV3
  Potency: inactive

## c1cncc(OC[C@@H]2CCN2)c1
[1]
  Potency: inactive
[3]
  Potency: inactive
[4]
  Potency: inactive
KB-3-1
  max response: -3.57% (inactive)
CAOV3
  Potency: inactive
HeLa
  Potency: inactive
JEG-3
  Potency: inactive
SKOV3
  Potency: inactive

## CC(=O)OC[C@]12C[C@H](OC(=O)CC(C)C)C(C)=C[C@H]1O[C@@H]1[C@H](O)[C@@H](O)[C@@]2(C)[C@]12CO2
[1]
  Potency: 112 nM (active)
[2]
  Potency: inactive
[3]
  Potency: inactive
[4]
  Potency: inactive
KB-3-1
  Potency: 39.9 nM (active)
HeLa
  Potency: 158 nM (active)
JEG-3
  Potency: 1580 nM (active)

## O=C(CC1NCCC[C@H]1O)Cn1cnc2cc(Br)c(Cl)cc2c1=O (some centres undefined)
[1]
  Potency: inactive
[6]
  Potency: inactive
KB-3-1
  max response: -10.5% (inactive)

## COC1CC(O[C@H]2CC[C@@]3(C)C(CCC4C3CC[C@]3(C)[C@@H](C5=CC(=O)OC5)CC[C@]43O)C2)OC(C)C1O (some centres undefined)
[2]
  Potency: inactive
[3]
  Potency: inactive
[4]
  Potency: inactive
KB-3-1
  Potency: 159 nM (active)
CAOV3
  Potency: 178 nM (active)
HeLa
  Potency: 141 nM (active)
SKOV3
  Potency: 126 nM (active)

## C[N@@+]1(CC2CC2)CC[C@]23c4c5ccc(O)c4O[C@H]2C(=O)CC[C@@]3(O)[C@H]1C5
[5]
  Potency: inactive
[1]
  Potency: inactive
[2]
  Potency: inactive
[3]
  Potency: inactive
[4]
  Potency: inactive
KB-3-1
  outcome: inactive
CAOV3
  Potency: inactive
HeLa
  Potency: inactive
JEG-3
  Potency: inactive

## C[C@@H]1C[C@@H](O)[C@]2(O)O[C@@H]3C[C@@]4(C=O)C(CC[C@@H]5C4CC[C@]4(C)[C@@](O)(C6=CC(=O)OC6)CC[C@]54O)C[C@H]3OC2O1 (some centres undefined)
[1]
  Potency: 1590 nM (active)
[3]
  Potency: inactive
[4]
  Potency: inactive
KB-3-1
  Potency: 2240 nM (active)
HeLa
  Potency: 3980 nM (active)

## CC(=O)OC[C@]12C[C@H](O)C(C)=C[C@H]1O[C@@H]1[C@H](O)[C@@H](O)[C@@]2(C)[C@]12CO2
[1]
  Potency: 4040 nM (active)
[2]
  Potency: inactive
[3]
  Potency: inactive
[4]
  Potency: inactive
KB-3-1
  Potency: 2270 nM (active)
CAOV3
  Potency: 3980 nM (active)
HeLa
  Potency: 7940 nM (active)
SKOV3
  Potency: 3980 nM (active)

## C=C1[C@@H](C)[C@H]2[C@H](Cc3ccccc3)NC(=O)[C@]23OC(=O)/C=C/C(=O)CCC[C@@H](C)C/C=C/[C@H]3[C@@H]1O
[1]
  Potency: 5800 nM (active)
KB-3-1
  Potency: 5800 nM (active)
CAOV3
  Potency: 12600 nM (active)
JEG-3
  Potency: inactive
SKOV3
  Potency: 25100 nM (active)

## CC1CCCC(=O)CCC/C=C/c2cc(O)cc(O)c2C(=O)O1 (centres undefined)
[7]; at 57.5 µM (top of the series)
  activity change, negative = inhibition: -7.32% (inactive)
[7]; measured here: cell count channel max response
  max response: 9.42%
[7]; measured here: lipid channel max response
  max response: 4.67%
[5]
  Potency: inactive
[1]
  Potency: inactive
[3]
  Potency: inactive
KB-3-1
  outcome: inactive
CAOV3
  Potency: inactive
HeLa
  Potency: inactive
JEG-3
  Potency: inactive
SKOV3
  Potency: inactive

## C[C@]12CC[C@H](O)C[C@H]1CC[C@@H]1[C@@H]2[C@H](O)C(=O)[C@]2(C)[C@@H](c3ccc(=O)oc3)CC[C@]12O
[1]
  Potency: 25.9 nM (active)
[2]
  Potency: inactive
[3]
  Potency: inactive
[4]
  Potency: inactive
KB-3-1
  Potency: 46.1 nM (active)

## O=C(OC[C@H]1O[C@@H](Oc2ccc(O)cc2CO)[C@H](O)[C@@H](O)[C@@H]1O)c1ccccc1
[3]
  Potency: inactive
[4]
  Potency: inactive
KB-3-1
  max response: 4.17% (inactive)
CAOV3
  Potency: inactive
JEG-3
  Potency: inactive

## CC1=C[C@H]2O[C@@H]3C[C@H]4OC(=O)/C=C/C=C/C(=O)OCC/C(C)=C/C(=O)OC[C@@]2(CC1)[C@]4(C)[C@]31CO1
[1]
  Potency: 17.8 nM (active)
[2]
  Potency: inactive
[3]
  Potency: inactive
[4]
  Potency: inactive
KB-3-1
  Potency: 20 nM (active)
HeLa
  Potency: 89.1 nM (active)
JEG-3
  Potency: 126 nM (active)
SKOV3
  Potency: 70.8 nM (active)

## CC[C@H]1C2CC3[C@@H]4N(C)c5ccccc5[C@]45C[C@@H]([C@H]2[C@H]5O)N3[C@@H]1O
[1]
  Potency: inactive
[2]
  Potency: inactive
[4]
  Potency: inactive
KB-3-1
  max response: 0.117% (inactive)
CAOV3
  Potency: inactive
HeLa
  Potency: inactive
JEG-3
  Potency: inactive
SKOV3
  Potency: inactive

## C[C@H]1O[C@@H](O[C@H]2CC[C@]3(C=O)C4CC[C@]5(C)[C@@H](C6=CC(=O)OC6)CC[C@]5(O)[C@@H]4CC[C@]3(O)C2)C[C@@H](O)[C@@H]1O (some centres undefined)
[1]
  Potency: 50.2 nM (active)
[2]
  Potency: inactive
[3]
  Potency: inactive
[4]
  Potency: inactive
KB-3-1
  Potency: 89.3 nM (active)
CAOV3
  Potency: 112 nM (active)
HeLa
  Potency: 126 nM (active)
SKOV3
  Potency: 112 nM (active)
